Results on 36 compounds are retold here after PubChem BioAssay.

The structures appear in SMILES notation.

The assay in a line: hepatitis C replication reporter changes, two-sided – Huh7 cells, luciferase reporter, HCV replication inhibitor project, primary screen (AID 1109).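 Also: huh7 hepatoma cells harbouring a luciferase neomycin HCV replicon reporter; luciferase luminescence as measure of HCV replicon replication; test concentration not given here.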 As to conditions: Huh7 HCV replicon luciferase reporter, 48 h; higher = more signal. In general terms: In a reporter assay the amount or activity of a reporter protein is the signal.
As to `CC(C)(C)N1CC=CC23O[C@@H]4/C=C\CCCOC(=O)C4[C@H]2C(=O)N(CCCO)[C@@H]3C1=O` (stereo partly specified), the z-score was determined as 0.0578.
For `Cc1ccc(S[C@]2(C(=O)NCCCN(C)C)CC(=O)N(C3Cc4ccccc4C3)[C@@H]2c2ccc(CO)cc2I)cc1` the value was -2.83.
For `CCOc1cc(C(O)C2C=CC3C(=O)N(c4ccccc4)C(=O)C3N2Nc2ccccc2F)ccc1O` (stereo unspecified) the value was -0.299; for `Cc1ccc(F)cc1S(=O)(=O)N[C@H]1CCN(Cc2ccc(OC(C)C)cc2)C1`, -3.4; for `COC(=O)C(CC#Cc1ccc2c(c1)[C@]1(C(=O)N2)[C@H](c2ccc(OCCO)cc2)N2[C@H](c3ccccc3)[C@H](c3ccccc3)OC(=O)[C@H]2[C@@H]1C(=O)N1CCCCCCC1)C(=O)OC`, -0.851.
Take `[N-]=[N+]=Nc1ccccc1C[C@]1(C(=O)N2CCOCC2)N=C(c2ccc(OCCCO)cc2)O[C@H]1c1ccccc1N=[N+]=[N-]`: the z-score was -2.23.
In the case of `O=C(NC1CC1)[C@@H]1c2ccccc2C(=O)N(Cc2ccc(OC(F)(F)F)cc2)[C@H]1c1ccc(CO)cc1`, the z-score was -1.06.
In turn, `CN(C)CCCC[C@@H]1NC(=O)[C@H]2C[C@@H](C(=O)O)[C@@H](c3ccc(O)cc3)N2C1=O` had a z-score of -0.0575.
Next, `CO[C@H]1O[C@H](CO)[C@@H](OC(=O)Nc2ccccc2)[C@H](OC(=O)Nc2ccccc2)[C@H]1OC(=O)Nc1ccccc1`: -2.73.
For `[N-]=[N+]=NCc1ccccc1[C@@H]1OC(c2ccc(OCCCO)cc2)=N[C@]1(Cc1ccccc1N=[N+]=[N-])C(=O)O` the value was -0.909; for `CC(C)=CCCC(C)=CC(O)C1C=CC2C(=O)NC(=O)C2N1Nc1ccc(Cl)cc1Cl` (stereo unspecified), -0.922.
For `CC(C)C(=C=CC[C@H](O)c1ccccc1OCCO)C[C@H](O)c1cc(Cl)cc(Cl)c1O` the value was -1.99; for `COc1ccc(C(=O)Nc2ccc3c(c2)[C@@]2(O[C@H](CCO)[C@@H]([Si](C)(C)c4ccc(OC)cc4)[C@@H]2C)C(=O)N3Cc2ccccc2)cc1`, -5.23.
The compound `CC(C)(C)OC(=O)CC[C@@]1(C(=O)NCCN2CCOCC2)N=C(c2ccc(OCCCO)cc2)O[C@@H]1c1ccccc1CN=[N+]=[N-]` displayed a z-score of -0.0116.
For `CC(C)C(CO)N1C(=O)[C@@H]2C3C(=O)OCCC/C=C\[C@H]3OC23C=CCN(Cc2ccccc2)C(=O)[C@@H]13` (stereo partly specified), the z-score is 0.537.
`COC(=O)C(CC#Cc1ccc2c(c1)[C@]1(C(=O)N2)[C@H](C(=O)N2CCc3cc(OC)c(OC)cc3C2)[C@H]2C(=O)O[C@H](c3ccccc3)[C@H](c3ccccc3)N2[C@@H]1c1ccccc1OCCO)C(=O)OC` showed a z-score of -2.09.
Consider `CC(C)=CCCC=C(C)C(O)C1C=CC2C(=O)N(c3ccccc3)C(=O)C2N1Nc1ccc(C#N)cc1` (stereo unspecified), for which the z-score is -1.96.
Next, `C=CCC(OC(C)=O)[C@@H]1[C@@H](N(Cc2cccc3ccccc23)C(=O)Cc2ccc(OC)cc2)c2cc(OCCCO)ccc2N1C(=O)Cc1ccc2ccccc2c1` (stereo partly specified): 0.24; `CN1C(=O)C2C=CC(C(O)c3ccc(-c4ccccc4)s3)N(NC(=O)OC(C)(C)C)C2C1=O` (stereo unspecified): -0.204; `COC(=O)[C@@]1(Cc2ccccc2)N=C(c2ccc(OCCCO)cc2)O[C@H]1c1ccccc1CN=[N+]=[N-]`: -3.42.
Compound `COc1ccc([Si](C)(C)[C@H]2[C@H](CC(=O)N3Cc4ccccc4C[C@H]3CO)O[C@@]3(C(=O)N(C)c4ccccc43)[C@@H]2C)cc1` came in with a z-score of -4.34.
For `C=CCC(OC(C)=O)[C@@H]1[C@@H](N(Cc2cc3ccccc3o2)C(=O)c2cccc3ccccc23)c2cc(OCCCO)ccc2N1C(=O)c1ccc2ccccc2n1` (stereo partly specified) the value was 0.0107; for `CCOC(=O)C[C@H]1[C@H](OC(=O)c2ccccc2-c2ccccc2)[C@@H](NC(=O)C2CCCCC2)c2cc(OCCCO)ccc2N1C(=O)c1ccc2ccccc2n1`, -1.71; for `O=C1C2C=CC(C(O)C3CCCCC3)N(n3cnnc3)C2C(=O)N1Cc1ccccc1` (stereo unspecified), -0.911.
`C=CCOC(=O)[C@@H]1[C@H]2C(=O)O[C@H](c3ccccc3)[C@H](c3ccccc3)N2[C@H](c2ccc(OCCOC(=O)[C@H]3C[C@H]4C(=O)N[C@@H](CCCCN(C)C)C(=O)N4[C@H]3c3ccc(O)cc3)cc2)[C@@]12C(=O)Nc1ccc(I)cc12` showed a z-score of -3.31.
Next, `O=C1C[C@]2(c3ccc([N+](=O)[O-])cc3)C(=O)N(C3CC3)c3cc(CO)ccc3[C@H]2N1C1CCCCC1`: 0.82; `CN(C)CCCNC(=O)[C@@]1(Cc2ccccc2I)c2ccccc2C(=O)N(C2CCCCC2)[C@H]1c1ccc(CO)cc1`: -3.49.
Regarding `C=CCC(OC(C)=O)[C@@H]1[C@@H](N(Cc2cccc3ccccc23)C(=O)c2ccc(-c3ccccc3)cc2)c2cc(OCCCO)ccc2N1C(=O)Cc1ccc2ccccc2c1` (stereo partly specified), the z-score was -0.105.
In turn, `COc1cc(C(O)C2C=CC3C(=O)N(c4ccccc4)C(=O)C3N2Nc2ccccc2F)cc(OC)c1OC` (stereo unspecified) returned a z-score of -0.892.
As for `C=CCN1C(=O)[C@@]2(O[C@@H](CCn3cc([C@H](O)c4ccccc4)nn3)[C@H]([Si](C)(C)c3ccc(OC)cc3)[C@H]2C)c2cc(N3C(=O)c4cccc5cccc3c45)ccc21`, the z-score was -3.74.
With `COC(=O)[C@H](Cc1ccc(O)cc1)N[C@@H](/C=C/C1CC1)[C@H](O)Cc1ccccc1`, the z-score was -1.06.
Next, `COc1ccc([Si](C)(C)[C@@H]2[C@@H](CC(=O)N3CCC[C@H]3CO)O[C@]3(C(=O)N(Cc4cccc(N5CCCCC5=O)c4)c4ccccc43)[C@H]2C)cc1`: -2.57; `O=C1C[C@@](C(=O)O)(c2ccc([N+](=O)[O-])cc2)[C@@H](c2ccc(CO)cc2)N1C1CCCCC1`: -1.67; `CCOC(=O)c1cn(C[C@H](Cc2ccccc2)NC(=O)N[C@H](CO)CCc2oc(C(C)=O)c(C(=O)OC)c2C(=O)OC)nn1`: 0.404.
Compound `NCCCCCCNC(=O)[C@@H]1C[C@@H]2C(=O)N3CCC[C@H]3C(=O)N2[C@@H]1c1cccc(OCCO)c1` registered a z-score of 0.116.
For `COCCOC(=O)N1C(=O)[C@@]2(c3cc(C#CCCO)ccc31)[C@H](C(N)=O)[C@H]1C(=O)O[C@H](c3ccccc3)[C@H](c3ccccc3)N1[C@@H]2c1ccccc1OCCO` the value was -2.12.
